PubChem BioAssay (Tox21)
Records with an inconclusive call do not appear. Activity calls are given as the source filed them. Calls follow the shape of the full dose curve.

Experiments:
[1] = target: Acetylcholinesterase (Homo sapiens) (UniProt P22303); experiment: Acetylcholinesterase (AChE) small molecule antagonists: colormetric cell-based qHTS assay (AID 1347395); also: nearly all actives have a fitted effect of over 30% in size
Summary of the method: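 Quantitative HTS in attached SH-SY5Y cells: 30 min compound exposure, then 90 min with acetylthiocholine and DTNB at 37 C; colour from thiocholine reports AChE activity.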

[2] = target: Acetylcholinesterase (Homo sapiens) (UniProt P22303); experiment: Acetylcholinesterase (AChE) small molecule antagonists: enzyme-based qHTS assay (AID 1347397); settings: Potency: AChE enzyme activity inhibition; outcome: AChE enzyme activity inhibition; also: nearly all actives have a fitted effect of over 55% in size
Summary of the method: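 Enzyme inhibition was scored from DTNB-detected thiocholine formed by recombinant human AChE acting on acetylthiocholine. The 30 min compound preincubation and 10 min substrate reaction were both run at room temperature, with DMSO as vehicle control.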

[3] = target: Acetylcholinesterase (Homo sapiens) (UniProt P22303); experiment: Acetylcholinesterase (AChE) small molecule antagonists: fluorescence cell-based qHTS assay (AID 1347398); settings: Potency: AChE activity; outcome: AChE activity; also: nearly all actives have a fitted effect of over 50% in size
Summary of the method: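 Endogenous acetylcholinesterase of SH-SY5Y neuroblastoma cells is measured in situ. After overnight attachment and 30 min compound exposure, cells receive acetylthiocholine and Thiolite Green; fluorescence is read after 40 min at room temperature.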
% is scaled to controls: 0 for no effect and ±100 for the full control effect; potency is read from the fitted curve at half-maximal effect.

Sequence of Acetylcholinesterase (Homo sapiens) (P22303 whole entry, looked up): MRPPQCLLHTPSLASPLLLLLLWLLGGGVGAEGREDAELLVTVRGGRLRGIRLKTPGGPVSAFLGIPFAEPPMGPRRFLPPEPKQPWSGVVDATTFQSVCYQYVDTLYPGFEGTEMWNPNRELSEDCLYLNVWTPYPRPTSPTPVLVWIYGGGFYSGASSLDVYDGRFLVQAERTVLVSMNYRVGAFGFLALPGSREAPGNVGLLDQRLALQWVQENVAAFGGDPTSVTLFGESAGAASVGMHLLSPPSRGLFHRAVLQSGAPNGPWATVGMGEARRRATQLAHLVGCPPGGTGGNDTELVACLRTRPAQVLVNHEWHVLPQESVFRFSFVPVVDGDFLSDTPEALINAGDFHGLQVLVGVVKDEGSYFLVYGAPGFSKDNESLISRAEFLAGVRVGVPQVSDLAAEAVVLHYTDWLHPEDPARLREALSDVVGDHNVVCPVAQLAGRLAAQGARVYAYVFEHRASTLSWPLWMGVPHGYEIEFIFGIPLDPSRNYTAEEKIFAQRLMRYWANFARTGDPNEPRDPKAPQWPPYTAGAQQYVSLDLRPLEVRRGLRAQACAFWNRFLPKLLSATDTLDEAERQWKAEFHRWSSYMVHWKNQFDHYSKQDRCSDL

CC(=O)OC/C=C(\C)CCC=C(C)C
inactive: Potency [1] | Potency [2] | Potency [3]

C[C@@H]1C[C@H]2O[C@@]3(O[C@@H]2C(C)(C)O)[C@H](O)[C@@]2(C)[C@@H]4CC[C@H]5C(C)(C)[C@@H](O[C@@H]6OC[C@@H](O)[C@H](O)[C@H]6O)CC[C@@]56C[C@@]46CC[C@]2(C)[C@@H]13
inactive: Potency [1] | Potency [2] | Potency [3]

CN(C)C(=O)C1(N2CCCCC2)CCN(CC[C@@]2(c3ccc(Cl)c(Cl)c3)CN(C(=O)c3ccccc3)CCO2)CC1
active: Potency [1] 33.2 µM | Potency [2] 16.7 µM | Potency [3] 4.69 µM

CCCCCCCCCCCCCC[n+]1ccccc1
active: Potency [1] 31.7 µM | Potency [2] 56.4 µM | Potency [3] 20 µM

C=C(C)C(=O)OCCOCCOCCOC(=O)C(=C)C
inactive: Potency [1] | Potency [2] | Potency [3]

COP(=O)(OC)OC(c1ccc(Cl)cc1)P(=O)(OC)OC (stereo not given)
inactive: Potency [1] | Potency [2] | Potency [3]

CC1(C)S[C@@H]2[C@H](NC(=O)COc3ccccc3)C(=O)N2[C@H]1C(=O)O
inactive: Potency [1] | Potency [2] | Potency [3]

CC1=C(C(=O)O)N2C(=O)[C@@H](NC(=O)[C@H](N)c3ccccc3)[C@H]2SC1
inactive: Potency [1] | Potency [2] | Potency [3]

CCCCCCCCCCCC(=O)OC[C@@H](O)[C@H]1OC[C@H](OCCO)[C@H]1OCCO
inactive: Potency [1] | Potency [2] | Potency [3]

N#[N+]c1ccc2c(S(=O)(=O)[O-])cccc2c1O
inactive: Potency [1] | Potency [2] | Potency [3]

CC(NN)c1ccccc1 (stereo not given)
inactive: activity, negative = inhibition [1] 1.5% [at 23.6 µM] | activity change, negative = inhibition [2] 0.277% [at 23.6 µM] | activity change, negative = inhibition [3] 0.294% [at 23.8 µM]

CC(C)(N)C#N
inactive: Potency [1] | Potency [2] | Potency [3]

Cc1cc(CCC(=O)OCCOCCOCCOC(=O)CCc2cc(C)c(O)c(C(C)(C)C)c2)cc(C(C)(C)C)c1O
inactive: Potency [1] | Potency [2] | Potency [3]

CCN(C(=O)c1cc(C)cc(OC[C@H](C)Nc2ccncc2)c1)C(C)C
active: Potency [1] 12.5 µM | Potency [2] 22.2 µM | Potency [3] 6.26 µM

CCC[C@H](N[C@@H](C)C(=O)N1[C@H](C(=O)O)C[C@@H]2CCCC[C@@H]21)C(=O)OCC
inactive: Potency [1] | Potency [2] | Potency [3]

CC(CC(C)(C)C)CC(C)(C)CC(C)(C)C (stereo not given)
inactive: Potency [1] | Potency [2] | Potency [3]

c1cnccn1
inactive: Potency [1] | Potency [2] | Potency [3]

COc1cc(C)cc(O)c1
inactive: Potency [1] | Potency [2] | Potency [3]

CC(C)c1nnc2ccc(-c3ocnc3-c3cc(F)ccc3F)cn12
inactive: Potency [1] | Potency [2] | Potency [3]

Cc1cc2nc3ccc(=[N+](C)C)cc-3sc2cc1N
active: Potency [1] 1.38 µM | Potency [2] 4.9 µM | Potency [3] 2.19 µM

Cc1occc1SSc1ccoc1C
inactive: Potency [1] | Potency [2] | Potency [3]

C[C@@H](Oc1ccc(CNC(=O)c2cccnc2Oc2ccc3c(c2)OCO3)c(F)c1)C(=O)O
inactive: Potency [1] | Potency [2] | Potency [3]

CCCn1cnc2c1c(=O)n(CCCCC(C)=O)c(=O)n2C
inactive: Potency [1] | Potency [2] | Potency [3]

Cn1c(=O)c2c(ncn2CCO)n(C)c1=O
inactive: Potency [1] | Potency [2] | Potency [3]

OCc1cccnc1
inactive: Potency [1] | Potency [2] | Potency [3]

N[C@@H](Cc1ccc(O)cc1)C(=O)O
inactive: activity, negative = inhibition [1] -0.421% [at 10.5 µM] | activity change, negative = inhibition [2] -0.135% [at 10.5 µM] | activity change, negative = inhibition [3] 10.1% [at 10.5 µM]

CCN[C@@H]1C[C@H](N)[C@@H](OC2OC(CN)=CCC2N)[C@H](O)[C@H]1O[C@H]1OC[C@](C)(O)[C@H](NC)[C@H]1O (stereo not given in full)
inactive: activity, negative = inhibition [1] 0.264% [at 0.435 µM] | activity change, negative = inhibition [2] 0.139% [at 0.435 µM] | activity change, negative = inhibition [3] 7.61% [at 0.439 µM]

C=C/C=C/C=C/CCCCC
inactive: activity, negative = inhibition [1] 0.16% [at 23.6 µM] | activity change, negative = inhibition [2] 0.676% [at 23.6 µM] | activity change, negative = inhibition [3] -10.6% [at 23.8 µM]

CCN1CN(CC)CN(CC)C1
inactive: Potency [1] | Potency [2] | Potency [3]

CCOC(=O)N1CCC(=C2c3ccc(Cl)cc3CCc3cccnc32)CC1
inactive: Potency [1] | Potency [2] | Potency [3]

CNCCCN1c2ccccc2CCc2ccccc21
inactive: Potency [1] | Potency [2] | Potency [3]

CCOc1ccccc1C(N)=O
inactive: Potency [1] | Potency [2] | Potency [3]

Oc1ccccc1-c1nnco1
inactive: Potency [1] | Potency [2] | Potency [3]

CCc1ccc(CCOc2ccc(CC3SC(=O)NC3=O)cc2)nc1 (stereo not given)
inactive: Potency [1] | Potency [2] | Potency [3]

CCCC(=O)Nc1ccc(OCC(O)CNC(C)C)c(C(C)=O)c1 (stereo not given)
inactive: Potency [1] | Potency [2] | Potency [3]
